High-throughput results from PubChem BioAssay.
Granule exo inh: lytic granule exocytosis inhibition. TALL-104 LAMP-1 surface exposure, flow cytometry; cells stimulated with thapsigargin and PMA. inhibition, % at 10 µM. 360,000 compounds, 0.66% hits. AID 651702;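 active = inhibition above about 55%, limit read from the data; inconclusive = no clear call, values can overlap the other calls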
IDE cell inh: inhibitors of human insulin-degrading enzyme in cells. P14735. HEK cells, FAbetaB cleavage, fluorescence polarization. inhibition, % at 5.59 µM. 320,000 compounds, 0.41% hits. AID 434962;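 active = percent inhibition above the average of all tested compounds plus 3 SD, set per screening campaign, cut at about 16% in these data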;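 note: IDE supplied by intact live HEK cells; FP after avidin binding of uncleaved biotin substrate so inhibition keeps polarization high; 0% = DMSO wells and 100% = 60 µM reference IDE inhibitor Ii1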
Target sequence (P14735 whole entry, looked up): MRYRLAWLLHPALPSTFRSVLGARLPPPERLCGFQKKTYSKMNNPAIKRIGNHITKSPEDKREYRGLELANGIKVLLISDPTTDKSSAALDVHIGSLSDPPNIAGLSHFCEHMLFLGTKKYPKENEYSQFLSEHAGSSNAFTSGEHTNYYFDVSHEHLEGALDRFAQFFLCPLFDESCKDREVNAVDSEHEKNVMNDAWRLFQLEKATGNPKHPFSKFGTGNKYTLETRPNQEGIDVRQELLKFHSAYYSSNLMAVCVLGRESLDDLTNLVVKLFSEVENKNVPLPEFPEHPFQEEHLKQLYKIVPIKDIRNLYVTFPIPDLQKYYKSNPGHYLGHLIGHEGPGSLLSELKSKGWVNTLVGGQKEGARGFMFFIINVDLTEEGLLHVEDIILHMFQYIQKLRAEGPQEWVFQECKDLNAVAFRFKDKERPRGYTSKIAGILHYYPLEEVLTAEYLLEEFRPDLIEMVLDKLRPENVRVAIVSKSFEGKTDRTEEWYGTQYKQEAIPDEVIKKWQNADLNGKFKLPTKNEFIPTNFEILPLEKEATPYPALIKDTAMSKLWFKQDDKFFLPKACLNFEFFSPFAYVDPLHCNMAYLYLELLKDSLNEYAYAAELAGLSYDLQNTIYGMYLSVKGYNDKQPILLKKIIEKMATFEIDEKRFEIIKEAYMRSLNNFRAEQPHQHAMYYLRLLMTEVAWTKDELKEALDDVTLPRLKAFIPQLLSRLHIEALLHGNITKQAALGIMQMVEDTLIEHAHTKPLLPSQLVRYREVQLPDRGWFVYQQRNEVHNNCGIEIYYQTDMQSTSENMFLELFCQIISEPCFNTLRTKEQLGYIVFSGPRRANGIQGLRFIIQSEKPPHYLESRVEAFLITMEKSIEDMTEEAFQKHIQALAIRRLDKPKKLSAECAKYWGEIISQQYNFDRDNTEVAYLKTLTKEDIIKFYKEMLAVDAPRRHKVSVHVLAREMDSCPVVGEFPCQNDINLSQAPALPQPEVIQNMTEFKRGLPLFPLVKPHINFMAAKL
PP5 primary: inhibitors of human protein phosphatase 5 (PP5) | P53041 | purified PP5c, OMFP substrate fluorescence | inhibition, % at 6.7 µM | 320,000 compounds, 0.18% hits | AID 1987;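 active = inhibition above the campaign's mean inhibition across all tested compounds plus 3 SD, cut at about 9.5% in these data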;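 note: 0% = DMSO only and 100% = 100 µM cantharidin control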
SKKanGAS inh: inhibitors of SKKanGAS S. pyogenes growth in kanamycin (SK-promoter or general growth effect) | BacTiter-Glo, 6 h | inhibition, % at 7.5 µM | 300,000 compounds, 1.3% hits;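 active = mean replicate score, as percent of positive control median, at least 50; inconclusive = mean below 50 but one replicate at or above 50; inactive = mean and every replicate below 50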;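 note: strain carries kanamycin resistance gene driven by streptokinase promoter and grows in 40 µg/ml kanamycin; loss of luminescence reflects streptokinase promoter inhibition or plain growth inhibition; 0% = median of DMSO wells and 100% = positive control at its reference dose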
PP1 counter: PP1-alpha (human) inhibition in PP5 counter-screen | P62136 | purified PP1alpha, OMFP fluorescence | inhibition, % at 6.7 µM | 320,000 compounds, 0.9% hits | AID 2235;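 active = inhibition above the mean inhibition of all tested compounds plus 3 SD, computed separately for each screening campaign, cut at about 15% in these data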
IDE act: IDE (human) activation, cell-based; 340,000 compounds, 0.073% hits; activation, % at 5.96 µM; AID 493087; P14735; HEK cells, FAbeta-B cleavage, fluorescence polarization; 0% vehicle, 100% cell-free pure enzyme wells;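 active = activation above the mean of all tested compounds plus 3 SD, set per screening campaign, cut at about 17% in these data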
* = called active by the depositor; ? = inconclusive; . = no result shown. Most compounds without a hit are left out; they make up all but 2.8% or so of the library.

SMILES	Granule exo inh	IDE cell inh	PP5 primary	SKKanGAS inh	PP1 counter	IDE act
COc1ccccc1-c1cn[nH]c1-c1ccc(OCc2ccc([N+](=O)[O-])cc2)cc1O	-1.3	-5.2	2.0	0.7	-0.1	1.4
COc1ccc(CN2C(=O)C(CC(C)C)Nc3ncnc(N4CCOCC4)c32)cc1 (centres undefined)	-4.4	0.2	4.1	-4.3	-1.4	-1.8
COc1cccc(CNC(=O)[C@@H](C)N2C(=O)N3CCc4c([nH]c5ccc(OC)cc45)C3(C)C2=O)c1 (some centres undefined)	6.6	4.7	0.9	6.0	1.7	5.8
COc1ccc(NC(=O)CCC(=O)c2ccc(-c3ccccc3)cc2)cc1	-3.3	6.3	1.8	-3.7	15.7*	-5.9
CCc1cccc(Nc2cnn(C34C[C@@H]5C[C@@H](CC(CC(=O)O)(C5)C3)C4)c(=O)c2Cl)c1	-2.1	20.9*	2.6	-8.0	-2.9	-22.3
Cc1cc(C)c(C(=O)N2CCCC(N3CCN(c4ccc(F)cc4)CC3)C2)o1 (centres undefined)	-2.8	-4.3	-1.7	2.8	-0.5	0.3
Cc1nc(-c2ccc(S(=O)(=O)Nc3ccc(Br)cc3Cl)s2)cs1	3.2	3.7	5.4	73.9*	0.6	-1.1
Cc1c(C(=O)Nc2ccc(OC(F)(F)F)cc2)sc2nc3n(c(=O)c12)CCC3	0.4	-3.3	2.2	30.7	-2.1	-1.5
COC(=O)c1c(NC(=O)COC(=O)[C@@H](NS(=O)(=O)c2cccc(Cl)c2)C(C)C)sc2c1CCC2	1.5	2.1	1.2	32.4	15.2*	6.7
CC(C)CCNC(=O)Cc1csc(-c2ccccc2)n1	0.0	2.4	3.0	-3.7	1.8	-5.1
CCCCOc1ccc(C(=O)Oc2cccnc2)cc1	-18.5	0.5	2.8	8.5	3.8	-2.7
NS(=O)(=O)c1ccc(CCNC(=O)COC(=O)Cc2c(F)cccc2Cl)cc1	-1.5	1.6	2.4	27.4	-2.4	3.5
COc1cc(/C=C2\SC(=S)N(N3CCOCC3)C2=O)cc(OC)c1OC	-1.1	-0.1	0.7	-8.4	-2.2	-0.6
O=S(=O)(CCN1CCOCC1)c1ccc(OC(F)(F)F)cc1	2.5	-2.4	1.3	0.2	0.3	2.7
Cc1cnc(NC(=O)c2cc3c(C)nn(-c4ccccc4)c3s2)s1	0.6	-4.0	1.7	106.6*	1.3	0.6
N#Cc1c(N2CCN(C(=O)c3ccccc3)CC2)nc(-c2ccccc2)c2c1CCCC2	-4.4	3.4	1.1	37.0	15.6*	0.9
COc1ccc(C(=O)c2coc(-c3ccccc3C(=O)O)c2C(=O)O)cc1	-0.6	5.9	1.3	-1.8	4.7	4.6
O=C(Cc1c(F)cccc1Cl)NCC(=O)OCc1ccccc1	0.9	3.2	-1.6	4.1	-5.0	-1.5
O=C(Cc1ccccc1F)Nc1cc(S(=O)(=O)N2CCCC2)ccc1Cl	2.1	0.0	1.9	.	1.5	3.3
O=C(Nc1cccc(Cl)c1)Nc1cccc(Cl)c1	0.2	1.4	8.2	16.6	5.1	6.2
Cc1cccc(OCCCCc2c(C)n[nH]c2C)c1	-2.1	1.2	3.5	-4.7	-2.5	10.1
O=[N+]([O-])c1c(NCCCO)cc(Sc2nc3ccccc3s2)c2nonc12	40.0	1.2	7.5	78.0*	4.1	-44.7
Cc1c(C(=O)Nc2ccc(Oc3ccccc3)cc2)sc2nc3n(c(=O)c12)CCC3	0.6	8.7	0.8	55.7*	-2.1	-11.8
Brc1ccc(-c2cn3c(n2)CCc2ccc4cccnc4c2-3)cc1	0.4	1.2	2.3	75.9*	4.0	-1.1
Cc1ccc(C(C)C)cc1NC(=O)Nc1ccc([N+](=O)[O-])cc1	40.7	-0.5	5.7	87.9*	9.1	1.4
SMILES	Granule exo inh	IDE cell inh	PP5 primary	SKKanGAS inh	PP1 counter	IDE act
CCOC(=O)C1=C(C)N=c2s/c(=C/c3ccc(OCC(=O)O)c(OC)c3)c(=O)n2C1c1ccc(Cl)cc1 (centres undefined)	-0.5	10.6	1.0	51.6*	8.0	-4.0
CCc1cccc2sc(N3CCN(C(=O)c4ccc([N+](=O)[O-])o4)CC3)nc12	4.4	7.7	4.6	58.7*	4.0	0.2
COC1=C(Br)C(=O)c2nc(C)ccc2C1=O	98.5*	.	.	.	.	.
Cc1coc2c1C(=O)C(=O)c1c-2ccc2c(C)cccc12	6.4	-2.2	7.8	72.9*	6.1	-0.5
Cc1cc(Br)cc(C=Nc2ccc(N3CCOCC3)cc2)c1O	73.5*	6.2	1.1	11.1	-4.5	0.0
Cc1nn(C(C)C(=O)NCCCN(Cc2ccccc2)C(C)C)c(=O)c2c1sc1ccccc12 (centres undefined)	1.4	-3.6	-2.0	-1.7	12.3	3.0
COc1cccc(NC(=O)Nc2nc(SC(C)(C)C)ns2)c1	-0.1	1.9	5.2	54.6*	17.2*	4.1
CC(C(=O)NC1C(=O)N2C(C(=O)O)=C(CSc3nnnn3C)CSC12)n1cc(Cl)cn1 (centres undefined)	-6.3	4.9	-2.0	105.4*	-0.3	-3.6
C/C(=N\Nc1nc2ccccc2[nH]1)c1ccc2c(c1)OCO2	17.9	4.3	1.2	58.4*	4.9	-2.1
Cc1cc(C)c(NC(=O)CS(=O)CC(=O)N2CCN(c3cccc(C)c3C)CC2)c(C)c1 (centres undefined)	3.3	6.0	-1.1	-1.0	-0.4	-6.6
CCOC(=O)C1=C(O)C(=O)NC(c2ccccc2)=C(OCC)C1	2.5	0.1	1.1	16.4	-0.9	3.5
CNC(=O)C1C(=S)NC(N)=C(C#N)C1c1ccccc1 (centres undefined)	69.2*	3.8	-2.3	7.2	-1.6	-20.4
COc1ccc(C(=O)NN2CCOCC2)cc1	4.4	-1.1	1.7	4.9	-0.7	3.7
Cc1ccc(-c2cc(C(=O)NC3=NCCS3)c3cc(Br)ccc3n2)o1	.	5.3	4.2	14.3	19.4*	.
Fc1ccc(/C=C2\CCCC3=C2Nc2ncnn2C3c2ccc(F)cc2)cc1 (centres undefined)	20.0	7.1	4.2	64.0*	10.0	2.5
COc1cc(/C=C2\SC(=S)N(N3CCOCC3)C2=O)ccc1O	0.6	19.1*	-0.2	-4.6	1.9	-29.6
COc1ccc(-c2ccc([C@H]3[C@@H]4C=CCC[C@@]4(C)C(=O)N3Cc3ccccc3)c(F)c2)cc1	0.1	4.2	5.6	58.3*	5.1	4.9
CCOc1ccc(Nc2oc(-c3ccccc3Cl)nc2C#N)cc1	.	4.0	0.3	-4.1	17.2*	.
COc1ccc(/C=C/CN2CCCC(CO)(Cc3cccc(Cl)c3)C2)cc1 (centres undefined)	17.8	-3.0	3.7	-14.6	-0.1	0.5
COc1ccc(NC(=O)NC(=O)c2ccccc2)cc1	-1.8	-0.3	5.0	-3.2	1.0	6.9
